This is part of a sample that, as a whole, favours compounds with a hit. Of some 83,000 tested, about 20% had one in any assay.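 Method: cells in 96-well plates; compound added at one concentration; 48 h incubation; percent growth measured; values under 10 scored active.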 Activity calls are given as the source filed them.
Tests used:
Test in all cases: NCI-60 one-dose screen, 48 h (100 = growth as untreated, 0 = no growth, -100 = all killed)
Conditions in all cases: 10 µM unless noted
NCI-H23 lung = tested on: NCI-H23 lung
NCI-H226 lung = tested on: NCI-H226 lung
NCI-H322M lung = tested on: NCI-H322M lung
HOP-62 NSCLC = tested on: HOP-62 NSCLC
NCI-H460 lung = tested on: NCI-H460 lung
NCI-H522 lung = tested on: NCI-H522 lung
A549/ATCC NSCLC = tested on: A549/ATCC NSCLC
786-0 renal = tested on: 786-0 renal
COLO 205 colon = tested on: COLO 205 colon
DU-145 prostate = tested on: DU-145 prostate
K-562 leukemia = tested on: K-562 leukemia
MDA-MB-231 breast = tested on: MDA-MB-231 breast
RXF 393 renal = tested on: RXF 393 renal
SF-268 CNS = tested on: SF-268 CNS
SF-295 CNS = tested on: SF-295 CNS
SF-539 CNS = tested on: SF-539 CNS
UACC-257 melanoma = tested on: UACC-257 melanoma
M14 melanoma = tested on: M14 melanoma
MALME-3M melanoma = tested on: MALME-3M melanoma

Measured: growth

C#C[C@]1(O)CC[C@H]2[C@@H]3CC=C4c5sc(-c6ccc(C)cc6)nc5CC[C@]4(C)[C@H]3CC[C@@]21C
inactive: NCI-H23 lung 46.4% | NCI-H226 lung 99.3% | NCI-H322M lung 33% | HOP-62 NSCLC 23.2% | NCI-H522 lung 27.6% | A549/ATCC NSCLC 38.3% | COLO 205 colon 104% | DU-145 prostate 39.8%
active: NCI-H460 lung -0.692% | 786-0 renal -52.5% | K-562 leukemia 6.37% | MDA-MB-231 breast 4.97% | RXF 393 renal -68.1% | SF-268 CNS 7.62% | SF-295 CNS -66.5% | SF-539 CNS -47.7% | UACC-257 melanoma -17.9% | M14 melanoma -49.9%

COc1cc(OC)c(S(N)(=O)=O)cc1C(C)=O
inactive: NCI-H23 lung 106% | NCI-H226 lung 103% | NCI-H322M lung 109% | HOP-62 NSCLC 113% | NCI-H460 lung 107% | NCI-H522 lung 103% | A549/ATCC NSCLC 104% | 786-0 renal 101% | COLO 205 colon 119% | DU-145 prostate 108% | MALME-3M melanoma 109% | MDA-MB-231 breast 101% | RXF 393 renal 121% | SF-268 CNS 104% | SF-295 CNS 100% | SF-539 CNS 101% | UACC-257 melanoma 102% | M14 melanoma 109%

CC(C)(C)c1ccc(C(=O)Nc2nc3ccc(O)cc3s2)cc1
active: 786-0 renal 2.03% | COLO 205 colon 8.14% | K-562 leukemia 8.79% | SF-295 CNS 3.43%
inactive: NCI-H23 lung 54.8% | NCI-H226 lung 53.5% | NCI-H322M lung 54.8% | HOP-62 NSCLC 82.9% | NCI-H460 lung 19.1% | NCI-H522 lung 52.6% | A549/ATCC NSCLC 38.4% | DU-145 prostate 48.2% | MDA-MB-231 breast 69.5% | RXF 393 renal 46.3% | SF-268 CNS 55.9% | SF-539 CNS 38.1% | UACC-257 melanoma 31.8% | M14 melanoma 14.3%

O=C(CCn1c[n+](CC(=O)c2ccc(F)cc2)c2ccccc21)Nc1cccc2cccnc12
inactive: NCI-H23 lung 83.4% | NCI-H226 lung 78.1% | NCI-H322M lung 93.9% | HOP-62 NSCLC 85.7% | NCI-H460 lung 88.3% | NCI-H522 lung 67.5% | A549/ATCC NSCLC 102% | 786-0 renal 102% | COLO 205 colon 55.7% | DU-145 prostate 96.6% | K-562 leukemia 58.5% | MDA-MB-231 breast 57.4% | RXF 393 renal 92.7% | SF-268 CNS 78.6% | SF-295 CNS 99.2% | SF-539 CNS 89.6% | UACC-257 melanoma 47.6% | M14 melanoma 79.8%

COc1ccc(-c2nc3cccc(O)c3c(=O)n2Cc2ccccc2)cc1COc1ccc(NC(C)=O)cc1
active: NCI-H460 lung 4.9% [3 µM]
inactive: NCI-H23 lung 62.5% [3 µM] | NCI-H226 lung 56.2% [3 µM] | NCI-H322M lung 67.6% [3 µM] | HOP-62 NSCLC 43.6% [3 µM] | NCI-H522 lung 52.5% [3 µM] | A549/ATCC NSCLC 44.9% [3 µM] | 786-0 renal 54.7% [3 µM] | COLO 205 colon 49.8% [3 µM] | DU-145 prostate 50.2% [3 µM] | K-562 leukemia 18.9% [3 µM] | MDA-MB-231 breast 64.2% [3 µM] | RXF 393 renal 52.6% [3 µM] | SF-268 CNS 58.2% [3 µM] | SF-295 CNS 23.8% [3 µM] | SF-539 CNS 40.1% [3 µM] | UACC-257 melanoma 67.2% [3 µM] | M14 melanoma 53.8% [3 µM]

COc1ccc(C2CC(c3ccc(Nc4nc(NCCO)nc(N5CCOCC5)n4)cc3)=Nc3c(N)nc(N)nc3N2)cc1 (stereo unspecified)
inactive: NCI-H23 lung 99.1% | NCI-H226 lung 94.8% | NCI-H322M lung 95% | HOP-62 NSCLC 108% | NCI-H460 lung 110% | NCI-H522 lung 95.6% | A549/ATCC NSCLC 104% | 786-0 renal 97.3% | COLO 205 colon 109% | DU-145 prostate 103% | K-562 leukemia 99.1% | MDA-MB-231 breast 90.6% | RXF 393 renal 114% | SF-268 CNS 90.2% | SF-295 CNS 106% | SF-539 CNS 92.2% | UACC-257 melanoma 109% | M14 melanoma 107%

C#C[C@]1(O)CC[C@H]2[C@@H]3CC=C4c5sc(-c6cccc(O)c6)nc5CC[C@]4(C)[C@H]3CC[C@@]21C
active: NCI-H23 lung -26.8% | NCI-H226 lung -29.4% | NCI-H322M lung -5.55% | HOP-62 NSCLC -20.8% | NCI-H460 lung -52.9% | NCI-H522 lung 3.14% | A549/ATCC NSCLC -16.2% | 786-0 renal -57.6% | COLO 205 colon -25.3% | DU-145 prostate 2.17% | K-562 leukemia -5.49% | MDA-MB-231 breast -40.8% | RXF 393 renal -68.5% | SF-268 CNS -15.4% | SF-295 CNS -64.7% | SF-539 CNS -68.9% | UACC-257 melanoma -42.6% | M14 melanoma -41.1%

COc1cc2nc(Cl)nc(Nc3cccc(C4=Nc5c(N)nc(N)nc5NC(c5ccc(Cl)cc5)C4)c3)c2cc1OC (stereo unspecified)
active: NCI-H460 lung 2.91% | 786-0 renal -52.1% | K-562 leukemia -22% | SF-295 CNS -23.9%
inactive: NCI-H23 lung 87.8% | NCI-H226 lung 90.4% | NCI-H322M lung 86.3% | HOP-62 NSCLC 18% | NCI-H522 lung 34.6% | A549/ATCC NSCLC 37.2% | COLO 205 colon 21.5% | DU-145 prostate 87.7% | MDA-MB-231 breast 72.9% | RXF 393 renal 73.6% | SF-268 CNS 84.2% | SF-539 CNS 89.3% | UACC-257 melanoma 87.3% | M14 melanoma 52.2%

Cc1ccc(C2=NN(C)C(=O)C3(CCCC3)C2)cc1
inactive: NCI-H23 lung 106% | NCI-H226 lung 105% | NCI-H322M lung 103% | HOP-62 NSCLC 114% | NCI-H460 lung 112% | NCI-H522 lung 103% | A549/ATCC NSCLC 99.5% | 786-0 renal 103% | COLO 205 colon 115% | DU-145 prostate 107% | K-562 leukemia 107% | MDA-MB-231 breast 104% | RXF 393 renal 124% | SF-268 CNS 98.1% | SF-295 CNS 101% | SF-539 CNS 103% | UACC-257 melanoma 100% | M14 melanoma 108%

NC(N)=Nc1ccc(Oc2cccc(Nc3ccc(Br)c(C(F)(F)F)c3)c2)cn1
active: NCI-H23 lung -61% | NCI-H226 lung -78.1% | NCI-H322M lung -43.6% | HOP-62 NSCLC -46.1% | NCI-H460 lung -76.9% | NCI-H522 lung -64.8% | A549/ATCC NSCLC -23.9% | 786-0 renal -67.8% | COLO 205 colon -73.2% | DU-145 prostate -94.5% | K-562 leukemia -30.3% | MDA-MB-231 breast -57.6% | RXF 393 renal -10.5% | SF-268 CNS 7.02% | SF-295 CNS -86.8% | SF-539 CNS -50.3% | UACC-257 melanoma -28.5% | M14 melanoma -62.1%

COc1ccc(/C=C(\C#N)C(=O)N2c3ccccc3Sc3ccc(SC)cc32)cc1F
inactive: NCI-H23 lung 91.4% | NCI-H226 lung 88.8% | NCI-H322M lung 90% | HOP-62 NSCLC 97% | NCI-H460 lung 94.4% | NCI-H522 lung 84.5% | A549/ATCC NSCLC 85.7% | 786-0 renal 84.4% | COLO 205 colon 111% | DU-145 prostate 97.3% | K-562 leukemia 80.8% | MDA-MB-231 breast 84.7% | RXF 393 renal 100% | SF-268 CNS 91.8% | SF-295 CNS 104% | SF-539 CNS 96.7% | UACC-257 melanoma 93.1% | M14 melanoma 105%

C#CCn1cccc1CNc1ccc(OC)cc1
inactive: NCI-H322M lung 47% | UACC-257 melanoma 23.6%
active: NCI-H23 lung -88.9% | NCI-H226 lung -50.1% | HOP-62 NSCLC -45.3% | NCI-H460 lung -50.5% | NCI-H522 lung -57.7% | A549/ATCC NSCLC -47.6% | 786-0 renal -69.6% | COLO 205 colon -60.7% | DU-145 prostate -96.6% | K-562 leukemia -46.9% | MDA-MB-231 breast -53.9% | RXF 393 renal -32.3% | SF-268 CNS -56% | SF-295 CNS -92% | SF-539 CNS -94.4% | M14 melanoma 7.08%

Source: PubChem BioAssay (NCI)
